Assay outcomes deposited in PubChem BioAssay by National Center for Advancing Translational Sciences (NCATS).
This excerpt belongs to a sample that is enriched for hits.
Eya2 phos inh: inhibitors of human Eya2 phosphatase activity; hit rate 0.006% among 330,000; O00167; Potency, µM (series often up to 76.9 µM), for the others: at the top dose activity, negative = inhibition, hits mostly inhibitors; AID 488837; recombinant Eya2, OMFP fluorescence dephosphorylation (OMFP is methylfluorescein phosphate); note: % is set by controls: 0 for no effect and ±100 for the full control effect
Target sequence (O00167 whole entry, looked up): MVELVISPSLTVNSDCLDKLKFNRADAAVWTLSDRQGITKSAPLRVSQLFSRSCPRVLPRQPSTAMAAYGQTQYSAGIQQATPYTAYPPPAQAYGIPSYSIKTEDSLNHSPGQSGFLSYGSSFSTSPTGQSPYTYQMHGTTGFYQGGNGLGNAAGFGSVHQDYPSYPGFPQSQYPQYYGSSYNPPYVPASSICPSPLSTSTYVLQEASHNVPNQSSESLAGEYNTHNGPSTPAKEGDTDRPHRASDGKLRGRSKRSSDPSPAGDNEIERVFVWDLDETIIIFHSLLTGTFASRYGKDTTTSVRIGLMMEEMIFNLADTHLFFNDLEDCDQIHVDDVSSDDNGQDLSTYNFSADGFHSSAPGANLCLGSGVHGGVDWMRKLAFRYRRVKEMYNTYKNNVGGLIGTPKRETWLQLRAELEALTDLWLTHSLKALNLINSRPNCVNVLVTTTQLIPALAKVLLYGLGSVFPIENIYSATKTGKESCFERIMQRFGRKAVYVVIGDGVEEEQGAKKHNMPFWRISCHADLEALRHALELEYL
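Eya2 protein (added as 0.2 uM solution) was preincubated with compound for 10 min at ambient temperature in 50 mM HEPES pH 7.5, 50 mM NaCl, 5 uM MgCl2, 0.05% BSA, 1 mM DTT. OMFP (added at 50 uM) then reacted 10 min; fluorescence read at 485/525 nm.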
MmCpn inh: M. maripaludis TRiC chaperonin inhibition; Potency, µM (titrated, usually from 76.9 µM), for the others: top-dose activity, negative = inhibition, actives largely listed as inhibitors; hit rate 0.031% among 330,000; purified Mm-Cpn ATPase, ADP Transcreener TR-FRET; note: % is set by controls: 0 for no effect and ±100 for the full control effect; nearly all actives have a fitted effect of over 80% in size
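Inhibition of chaperonin ATP hydrolysis is measured as reduced ADP production, detected by competitive TR-FRET in which signal falls with ADP. Final enzyme 25 nM and ATP 10 uM, reacted 30 min at 37°C.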
a7 integrin act: integrin-mediated muscular dystrophy alleviation activation; Potency, µM (highest dose often 38.3 µM), for the others: at the highest dose activation, hits mostly activators; alpha7betagal myoblasts, beta-gal FDG fluorescence, 48 h; AID 624291; hit rate 0.064% among 350,000;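 note: 100% = response of the positive control SU9516; nearly all actives have a fitted effect of over 60% in size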
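alpha7betagal+/- myoblasts (passage 13, 250/well) treated 48 h at 37C with compounds at 1:260 dilution of DMSO stock. Lysed, then beta-galactosidase activity read as FDG fluorescence (ex 480/em 540) after 30 min, with pre-read for autofluorescence.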
USP2a inh: blocks human ubiquitin-specific protease USP2a; O75604; USP2 core, Ub-CHOP2 coupled fluorogenic reporter, 485/531; Potency, µM (highest dose often 38.3 µM), for the others: at the top dose activity change, negative = inhibition, actives largely listed as inhibitors; hit rate 0.01% among 330,000; AID 463254;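 note: plate controls were DMSO wells for no effect and full inhibition by NEM control for full effect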
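USP2 core (10nM final) preincubated 30min RT with compound in 20mM Tris-HCl pH 8.0, 2mM CaCl2, 2mM beta-mercaptoethanol, 0.05% CHAPS; 25nM Ub-CHOP2 plus 25nM reporter substrate added, fluorescence (Ex485/Em531) read after 60min.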
p53 reactivation: restores transcriptional activity of mutant p53. H1299 p53-A138V BP100-luciferase reporter, luminescence, 24 h. Potency, µM (series often up to 92.2 µM), for inactives: top-dose activity change, positive = activation, actives largely listed as activators. hit rate 0.063% among 320,000; note: % of control where 0% means no effect; nearly all actives have a fitted effect of over 45% in size
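p53-null H1299 cells stably carrying temperature-sensitive p53-A138V and a BP100-luciferase reporter were pinned with compounds (4-point, 1:5 series) and held 24 hrs at 37 deg C. Luminescence was read 10 min after detection reagent.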
ClpP mod: qHTS Assay for Activators of ClpP | purified B. subtilis ClpP, FRET peptide cleavage, 20 min | hit rate 1.9% among 340,000 | AID 651965, 2013 | ATP-dependent Clp protease proteolytic subunit (Bacillus subtilis (strain 168)), P80244 | Potency, µM (highest dose often 57.5 µM), for the others: top-dose activity change, negative = active; active = well fitted falling curve with a large enough effect; inconclusive = small, poorly fitted or top-dose-only effect; inactive = no such curve, though single readings can be large or run the other way; note: the source files actives as falling curves though it sought activators and does not explain the sign; nearly all actives have a fitted effect of over 65% in size
Target sequence (P80244 whole entry, looked up): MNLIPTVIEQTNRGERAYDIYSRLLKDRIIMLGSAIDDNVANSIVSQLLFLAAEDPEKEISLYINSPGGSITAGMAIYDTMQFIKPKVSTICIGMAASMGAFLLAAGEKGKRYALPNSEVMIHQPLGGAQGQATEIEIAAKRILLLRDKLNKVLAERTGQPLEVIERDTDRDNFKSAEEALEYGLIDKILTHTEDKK
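Purified B. subtilis ClpP, 10 microg/mL final in Tris/HCl pH8 with KCl, BSA, glycerol and Tween-20, cleaved an Abz/nitrotyrosine-quenched decapeptide. Fluorescence (ex 320, em 430) was read at 0 and 20 min at room temperature. Delta was normalized to 5.8 microM ADEP and DMSO/no-enzyme controls.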
* marks the source's active call; other numbers are inactive results; ? = inconclusive; / = no result given; [ ] = another dose, or the depositor's remark. Unless noted, calls come from the whole dose curve; as a rule, active = well fitted curve in the direction sought with a large enough effect; inconclusive = small, poorly fitted or top-dose-only effect, or another doubt; inactive = no such curve, though single readings can be large; an effect the other way counts as inactive or inconclusive. Potency is the fitted concentration of half-maximal effect.

SMILES	Eya2 phos inh	MmCpn inh	a7 integrin act	USP2a inh	p53 reactivation	ClpP mod
O=C(Nc1ccccc1C(=O)O)/C(=C/c1ccc(Cl)cc1Cl)NC(=O)c1ccco1	8%	2%	0%	0%	-3%	35µM*
CN(Cc1cnc2nc(N)nc(N)c2n1)c1ccc(C(=O)NC(CCC(=O)O)C(=O)O)cc1 (centres undefined)	/	/	7%	/	/	16µM*
CC(C)CN(C)c1ccc(/C=C2\C=Cc3ccccc32)cc1	/	/	/	/	/	0%
O=C(Cc1ccccc1)Nc1ccc2oc(=O)ccc2c1	-7%	-4%	19%	2%	-2%	-1%
C=C(c1ccc2ccccc2n1)c1cccs1	/	/	/	/	/	0%
COCCCn1c(C)cc(C(=O)COC(=O)C23CC4CC(CC(O)(C4)C2)C3)c1C	-3%	-2%	-5%	-2%	?	28µM*
COc1ccccc1-c1nnc(NC(=O)C(C)C)s1	-3%	-19%	-7%	-3%	8%	32µM*
CCOc1ccc2[nH]c3c(N4CCN(c5ccccn5)CC4)ncnc3c2c1	-11%	-1%	-24%	5%	-31%	28µM*
Nc1ccc2oc(-c3ccccn3)nc2c1	-12%	-5%	1%	0%	?	-5%
COc1cc(/C=C(/C#N)c2ccc(F)cc2)ccc1Oc1ccc([N+](=O)[O-])cn1	0%	-1%	-10%	5%	-1%	32µM*
CC(=O)c1ccc2c(c1)C1C=CCC1C(C(=O)O)N2 (centres undefined)	9%	-3%	10%	11µM*	-5%	/
COCCCNC(=O)CC(NS(=O)(=O)c1ccc(C)cc1)c1ccc(OC)cc1 (centres undefined)	-8%	-1%	21%	0%	-4%	0%
COCCn1cc(C(=O)NCCN(C)C)c2c3ccccc3n(C)c2c1=O	-3%	-2%	15%	4%	-4%	4%
N#Cc1c(-c2ccccc2)cc(-c2ccc3c(c2)OCO3)[nH]c1=O	0%	4%	-4%	3%	-5%	18µM*
O=C(COc1ccc2ccccc2c1)Nc1ccc(O)c(-c2nc3ccccc3o2)c1	/	/	/	/	/	-4%
O=C(Nc1ccccc1)N(CCCN1CCOCC1)Cc1cc2cc3c(cc2[nH]c1=O)OCCO3	5%	3%	13%	2%	1%	32µM*
CCN(CC)CCCn1c(=S)[nH]c2ncccc2c1=O	18%	1%	4%	1%	2%	32µM*
CC(=O)Oc1ccccc1C(=O)Oc1ccccc1C(=O)O	13%	-1%	/	2%	5%	-10%
CC1CCCCN1S(=O)(=O)c1ccc(C(=O)Nc2ccccc2-c2nc3ccccc3[nH]2)cc1 (centres undefined)	-8%	-3%	20%	1%	-6%	13µM*
Cc1ccc(Nc2c(-c3ccc(C)s3)nc3cccc(C)n23)cc1	/	/	/	/	/	4%
CC(=O)NNC(=O)c1csc(-c2csc(C)n2)n1	-20%	-14%	35%	2%	-3%	32µM*
CCn1c(/C=C/c2ccccc2)nc2ccccc21	6%	2%	-33%	0%	21%	14µM*
Cc1cccc(NC(=O)C(c2ccccc2)N2Cc3ccccc3C2=O)c1C (centres undefined)	/	/	/	/	/	1%
CCN(CC)CCNC(=O)c1cn(CCOC)c(=O)c2c1c1ccccc1n2C	-5%	0%	-24%	-1%	-2%	4%
COCCn1cc(C(=O)NCc2cccs2)c2c3ccccc3n(C)c2c1=O	4%	3%	-2%	0%	14%	20µM*
SMILES	Eya2 phos inh	MmCpn inh	a7 integrin act	USP2a inh	p53 reactivation	ClpP mod
Cc1ncc(CO)c(/C=N/NC(=O)c2ccoc2C)c1O	8%	-4%	11%	0%	30%	25µM*
Cc1cc(=O)oc2cc(Oc3ncccn3)ccc12	13%	-3%	-6%	0%	1%	32µM*
Cc1ccc(NC2(c3ccccc3)C(=O)c3ccccc3C2=O)cc1F	/	/	/	/	/	-1%
CNC(=O)c1cc(-c2cccs2)on1	/	/	/	/	/	-8%
Cc1ccc(S(=O)(=O)c2c(C)cc(C)nc2Oc2cccc(C(F)(F)F)c2)cc1	-13%	-2%	-15%	2%	-3%	-2%
C=C1C=C(C)n2ncc(C(=O)Nc3cccc(C(=O)Nc4cccc(C(F)(F)F)c4)c3)c2N1	/	/	/	/	/	-11%
O=C(NCc1cccnc1)C12CC3CC(CC(Cl)(C3)C1)C2	-3%	0%	-2%	2%	-6%	-2%
Cc1ccc(-c2cc(C(=O)N3CC(C)CC(C)C3)c3ccccc3n2)o1 (centres undefined)	6%	1%	-25%	-1%	9%	/
Cc1ccc(C2=NN(CCC(=O)NCc3ccc4c(c3)OCO4)C(=O)CC2)cc1	8%	-9%	-11%	3%	-7%	7.9µM*
COc1ccc(-c2nc(-c3ccccc3)nc(Cl)c2C#N)cc1	6%	0%	0%	1%	0%	32µM*
Cc1cc(=O)oc2cc(OCC(=O)N3CCc4ccccc4C3)ccc12	-23%	-5%	10%	0%	-19%	25µM*
O=C(Nc1ccc(Oc2ccc3ccccc3c2)cc1)c1ccco1	-36%	-7%	-2%	-15%	-11%	16µM*
CC(=O)Nc1cccc(CP(=O)(c2ccccc2)c2ccccc2)c1	-5%	0%	17%	2%	-3%	32µM*
N#Cc1ccc(S(=O)(=O)N2CCN(c3nc(-c4ccccc4)nc4ccccc34)CC2)cc1	/	/	/	/	/	4%
COc1ccc(-n2nc3ccc(N)cc3n2)cc1Cl	6%	-2%	0%	0%	/	3%
CCNC(=S)N(Cc1c(C)noc1C)c1ccccc1	-1%	1%	5%	0%	-3%	-2%
CC(C)(C)c1ccc(C(=O)Cn2nc(C(=O)O)c3ccccc3c2=O)cc1	6%	1%	-39%	-1%	-1%	-3%
Cn1c(SCC(=O)N2CCN(c3ccccc3)CC2)nnc1-c1cc2ccccc2o1	-3%	-3%	42%	0%	5%	-8%
Cc1ccccc1NC(=O)N1CCN(C(=O)c2ccco2)CC1	9%	2%	?	1%	2%	-2%
COc1ccc(Cn2c(=O)c3c(nc(NCCO)n3C)n(C)c2=O)cc1	4%	-8%	6%	-1%	1%	3.5µM*
Cn1c(SCc2ccc(F)cc2)nc2ccc(C(=O)NCc3ccc(F)cc3)cc21	/	/	/	/	/	-1%
Cc1ccccc1NC(=O)CSc1nnc(COc2ccc(Cl)cc2)o1	/	/	/	/	/	0%
